From PubChem BioAssay (Tox21)
Values joined by “and” are separate entries in the source; they are usually repeats but may differ in a detail not shown here. Identical values can stand only once. Records with an inconclusive call do not appear. A call without a number means that no potency is given here. Active and inactive are the calls of the source. The call rests on the fitted dose curve; in most records, active means well fitted inhibition curve with a large enough effect in the signal ratio in the repeat runs; inconclusive means weak or mixed curves, or effect the other way; inactive means flat fitted curve, though single readings scatter; the % refers to the signal ratio.

test: qHTS assay for small molecule disruptors of the mitochondrial membrane potential (AID 720635); conditions: HepG2 mitochondrial membrane potential, Mito-MPS dye ratio; series mostly up to 83.2 µM
From the text: U.S. Tox21 Program National Center for Advancing Translational Sciences [NCATS] NIH Chemical Genomics Center [NCGC] U.S. Environmental Protection Agency [EPA] National Institutes of Environmental Health Sciences [NIEHS] National Toxicology Program [NTP] U.S. Food and Drug Administration [FDA] Tox21 Assay Overview: Mitochondrial membrane potential (MMP), one of the parameters for mitochondrial function, is generated by mitochondrial electron transport chain that creates an electrochemical gradient by a series of redox reactions. This gradient drives the synthesis of ATP, a crucial molecule for various cellular processes. Measuring MMP in living cells is commonly used to assess the effect of chemicals on mitochondrial function. […] The dye accumulates in the mitochondria of healthy cells as aggregates, with red fluorescence. The mitochondrial potential collapses and the dye can no longer accumulate in the mitochondria and remains in the cytoplasm in monomers, with green fluorescence.
Tox21 Assay Protocol Summary: 2,000 HepG2 cells in 5 uL/well were dispensed into black, clear-bottom 1536-well plates using a Multidrop Combi (Thermo Scientific) dispenser. The assay plates were incubated overnight at 37C to allow cells to attach to the wells, followed by the transfer of 23 nL compound or DMSO vehicle by a pin tool (Kalypsys). The plates were incubated for 1 hr at 37C and 5% CO2, followed by the addition of 5 uL of 2X Mito-MPS dye (BD Biosciences) into each well using Flying Reagent Dispenser (Aurora Discovery) and then following 30 min incubation at 37C. Fluorescence intensity (490nm excitation and 535nm emission for monomers; and 540nm excitation and 590nm emissions for aggregates) was measured using an Envision plate reader.
Potency means the concentration at half of the fitted maximal effect.

SMILES	Potency
NC(=S)NC(N)=S	inactive
O=C(Oc1ccccc1)Oc1ccccc1	inactive
CCc1cccc(CC)c1NC(=O)CN(CC(=O)O)CC(=O)O	inactive
CCCCCc1ccc(Cl)cc1	inactive
CCOc1ccc2ccccc2c1C(=O)N[C@@H]1C(=O)N2[C@@H]1SC(C)(C)[C@@H]2C(=O)O	inactive
Cc1ccc(C(C)C)cc2c(C)ccc1-2	inactive
COc1ccc(-c2coc3cc(O)ccc3c2=O)cc1	10.9 µM (active)
Cl[Si](Cl)(c1ccccc1)c1ccccc1	5.57 µM (active)
CCCCCCCCCCOC(=O)c1ccccc1C(=O)OCCCCCCCC	inactive
CC(=O)OCC=C(C)C	inactive
CC(C)(C)c1csc(-c2cc3cc(OCc4ccccc4CC(=O)O)ccc3o2)n1	4.86 µM (active)
C=CC(C)(CCC=C(C)C)OC=O (stereo not given)	inactive
O=C(O)[C@H](O)[C@@H](O)[C@H](O[C@@H]1O[C@H](CO)[C@H](O)[C@H](O)[C@H]1O)[C@H](O)CO	inactive
Cc1cccc(C(=O)O)c1O	inactive
CCCCC(CC)CN1CN(CC(CC)CCCC)CC(C)(N)C1 (stereo not given)	inactive
COC(C)=O	inactive
C#C[C@]1(OC(C)=O)CC[C@H]2[C@@H]3CCC4=C/C(=N/O)CC[C@@H]4[C@H]3CC[C@@]21CC	13.3 µM (active)
O=C(O)c1ccc2cc(C(=O)O)ccc2c1	inactive
CC1(C)[C@@H](O)CC[C@]2(C)[C@H]3C(=O)C=C4[C@@H]5C[C@@](C)(C(=O)O)CC[C@]5(C)CC[C@@]4(C)[C@]3(C)CC[C@@H]12	23.7 µM (active) and 67.8 µM (active)
Cc1c(C)c([N+](=O)[O-])c(C(C)(C)C)c([N+](=O)[O-])c1C	30.6 µM (active)

SMILES	Potency
CC(C)OC(=O)C(O)(CC(=O)O)CC(=O)O	inactive
COc1cc(/C=C/c2ccccc2)oc(=O)c1	71 µM (active)
S=c1nccc[nH]1	inactive
O=C1c2ccccc2C(=O)N1SC1CCCCC1	54.4 µM (active) and 48.6 µM (active)
Nc1ccc(NCCO)c([N+](=O)[O-])c1	15.4 µM (active)
CC/C=C\CCCCCO	inactive
Oc1c(I)cc(Cl)c2cccnc12	48.5 µM (active)
Cc1ccc(C)cc1	inactive
CC[N+](CC)(CC)CCOC(=O)C(C1CCCC1)C1CCCC1	inactive
O=C1NC(=O)[C@@H]2CC=CC[C@H]12	inactive
C[Si](Cl)(c1ccccc1)c1ccccc1	26.6 µM (active)
CCc1oc2ccccc2c1C(=O)c1cc(I)c(O)c(I)c1	2.66 µM (active)
CN(C)c1ccc(C(=C2C=CC(=[N+](C)C)C=C2)c2ccc(N(C)C)cc2)cc1	139 nM (active) and 30.5 nM (active) and 68.6 nM (active)
O=C(O)c1cc(=O)c2ccccc2o1	inactive
Cc1cccc2cccnc12	inactive
OC[C@H]1O[C@H](O[C@H]2O[C@H](CO)[C@@H](O)[C@H](O)[C@H]2O)[C@H](O)[C@@H](O)[C@@H]1O	inactive
O=C(O)c1cc(N=Nc2ccc([N+](=O)[O-])cc2)ccc1O	53.5 µM (active)
O=C(O)c1cc(-c2ccc(F)cc2F)ccc1O	11.4 µM (active)
O=c1c(O)c(-c2ccc(O)cc2O)oc2cc(O)cc(O)c12	22.9 µM (active)
CCCCNS(=O)(=O)c1ccc(C)cc1	inactive
